In all, about 38,000 compounds went through this assay and about 1,200 (3.2%) showed an effect of 50% or more. The median lay at about -58%. This excerpt belongs to a sample that is enriched for strong results.
Each compound was assayed on Plasmodium falciparum (assay: Calibr Malaria Delayed Death Assay SOP). Settings: concentration 4.99e-06 (unit not given; other assays of the set use mol/L).
Assay type: functional, organism-based
Design: scale not given: in the data most compounds retested in dose-response had high values

| Compound | Percent Effect |
| --- | --- |
| O=C(CN1CCCC(c2ccn[nH]2)C1)Nc1nc2c(s1)CCCC2 (stereo not given) | 85.91% |
| CN(Cc1cccs1)Cc1nnsc1Cl | -133.9% |
| Fc1ccc(CN2CCCC(Cn3cncn3)C2)c2ncccc12 (stereo not given) | -5.261% |
| O=C(NC1CCN(c2ccccc2OC(F)F)C1)c1cccnc1 (stereo not given) | -43.56% |
| Cc1nc(CNCC(C)c2nc3ccccc3o2)cs1 (stereo not given) | -114.5% |
| Cc1cc(N2CCC(c3ncc[nH]3)CC2)cc(C)n1 | -30.44% |
| CCCS(=O)(=O)N1Cc2nccn2CC(Cn2cncn2)C1 (stereo not given) | -125.8% |
| CN(C)CC1(O)CCN(S(=O)(=O)c2ccc(Cl)cc2)C1 (stereo not given) | 40.17% |
| CC1CCN(C(=O)C(C)Oc2ccc3c(c2)OCO3)CC1 (stereo not given) | -27.65% |
| CNC(=O)N1CCCCC1c1nnc2n1CCCC2 (stereo not given) | -92.12% |
| O=C(NCCCn1ccccc1=O)c1cnc(-c2ccsc2)s1 | -39.04% |
| CN(C)CCN(Cc1ccc(Cl)cc1)C(=O)c1ccncc1 | 51.29% |
| CCn1cc(CN2CCN(Cc3cc(C)cc(C)c3)C(=O)C2)cc1C#N | 66.78% |
| O=S(=O)(NCC(O)c1ccoc1)c1ccc(Br)s1 (stereo not given) | -179.3% |
| CC(C(=O)NC1CC1)S(=O)(=O)Cc1csc(-c2cccs2)n1 (stereo not given) | -95.03% |
| O=C(C1CCOC1)N1CCN(Cc2cccnc2)c2ncccc2C1 (stereo not given) | -57.83% |
| COc1cc(-c2cc(=O)[nH]cn2)cc(OC)c1OC | -8.244% |
| O=C(O)C(F)(F)F.O=S(=O)(c1cccs1)N1Cc2nc(CN3CCCC3)oc2C1 | -93.44% |
| Cc1cc2n(n1)CC(CNC1CCN(C(=O)C3CC3)CC1)CN2 (stereo not given) | -153% |
| O=C(c1ccn(-c2ccc(F)cc2)n1)N(CCO)Cc1cccnc1 | -20.41% |
| O=C(c1ccc(-n2cccc2)c(F)c1)N1CCCN2CCCC2C1 (stereo not given) | 6.651% |
| C[C@@H]1CN(Cc2cc(C3CCCCC3)no2)CC[C@]1(C)O | -5.788% |
| O=C(Nc1cccc(OCC(F)F)n1)c1ccncc1F | -156.1% |
| Fc1cccc(-n2ccc(CN3CCCCC3Cn3cncn3)n2)c1 (stereo not given) | -49.02% |
| CC(=O)N1CCC2(CCN(C(=O)c3ccc(F)c(C(F)(F)F)c3)CC2)C1 | -64.74% |
| Clc1ccccc1-c1cc(CNc2ncnc3c2CCNCC3)no1 | 79.72% |
| Cc1cccc(-c2[nH]ncc2CNCC2CCN(CC(C)O)CC2)c1 (stereo not given) | -49.15% |

| Compound | Percent Effect |
| --- | --- |
| CCOc1cc(C(=O)N2CCCC(c3noc(CC)n3)C2)ccn1 (stereo not given) | -108.4% |
| OC1(CN2CCc3nnc(Cc4cccnc4)n3CC2)CCCNC1 (stereo not given) | -87.58% |
| CC(=O)NCCNC(=O)CN1CCCC1c1c(C)nn(C)c1C (stereo not given) | -114% |
| COc1ccc2c(c1)[C@@H](CCNC(C)=O)CC(C)(C)O2 | -172.5% |
| Cc1cccc2c1ccn2CC(=O)NC[C@@H]1CCCN2CCCC[C@H]12 | 70.06% |
| O=C(Cc1ccc2c(c1)OCCO2)NC1CCCC1 | -102.8% |
| c1ccc(OCCCNCc2cccs2)nc1 | 17.97% |
| CCN(CC)Cc1nnc2sc(-c3cc(C(C)C)[nH]n3)nn12 | -70.51% |
| CC(=O)N1CCc2nc(N(C)C)nc(NCCc3ccccc3)c2CC1 | -47.75% |
| Cc1ccc(C)c(Oc2ccc(CNC(=O)C3CCC(=O)N3)cn2)c1 (stereo not given) | -45.06% |
| CO[C@@H]1CCN(Cc2ccccn2)[C@@H]2CN(Cc3ccco3)C[C@@H]21.O=C(O)C(F)(F)F.O=C(O)C(F)(F)F.O=C(O)C(F)(F)F | 81.61% |
| CCOCCNC(=O)c1cccnc1Sc1cc(OC)ccc1OC | -83.15% |
| CC(NC(=O)NCC1(c2ccc(Cl)cc2)CC1)c1nncn1C (stereo not given) | -41.57% |
| Cc1cc(C)n(C2CN(CC(O)Cn3cccn3)C2)n1 (stereo not given) | -132.3% |
| CCc1cc(=O)[nH]c(-c2ccc(NC(CO)CC(C)C)nc2)n1 (stereo not given) | -171.9% |
| COc1cccc([C@@H]2CCN(Cc3cccc(C)n3)C[C@H]2O)c1 | -31.33% |
| O=C(C[C@@H]1COC[C@H]2CN(Cc3cccnc3)C[C@@H]12)N1CCCC1.O=C(O)C(F)(F)F.O=C(O)C(F)(F)F | -138.8% |
| CC1CS(=O)(=O)CCN1Cc1ccccc1N(C)C (stereo not given) | -5.29% |
| CC(C(=O)N1CCc2sccc2C1)N1CCCN(C2CC2)CC1 (stereo not given) | 19.49% |
| Cc1cc(C(=O)N2CCCC(c3cc(C(F)(F)F)[nH]n3)C2)[nH]n1 (stereo not given) | -117% |
| Cc1cc(CNC(=O)NCC(O)c2cccc(F)c2)no1 (stereo not given) | -84.11% |
| COc1ccc2c(C)c(C(=O)NCCCc3csc(N)n3)oc2c1 | -56.16% |
| COc1ccc(C(N)=O)cc1NCc1ncc(-c2cccs2)o1 | -57.49% |
| CO[C@H]1CCN(Cc2nccs2)C[C@@H]1Cc1ccccc1 | -31.89% |
| FC(F)(F)CCc1ccnc(N[C@H]2CC[C@H](n3cnnc3)CC2)n1 | -55.01% |
| Cl.Cl.O[C@@H]1C[C@@](CNCc2ccc(Cl)cc2)(COc2cccnc2)C[C@@H]1O | 70.01% |
| CC(=O)N1CCN(c2nc(C(F)(F)F)nc3sc(C)c(C)c23)CC1 | -31.05% |

| Compound | Percent Effect |
| --- | --- |
| CC(NCCCN1CCCC1=O)c1cc(Br)ccc1O (stereo not given) | 50.26% |
| COCCCN1CCCN(C(C)C(=O)Nc2cccc(I)c2)CC1 (stereo not given) | 89.66% |
| COc1cccc(C(=O)N2CCCC(CNS(C)(=O)=O)C2)c1 (stereo not given) | -46.69% |
| CC(C)CC(NC(=O)c1ccco1)c1nnc2ccccn12 (stereo not given) | -178.4% |
| CCC(NCc1ccccc1Cl)c1ccccc1OCC(=O)NC (stereo not given) | 73.2% |
| CS(=O)(=O)N1C[C@H]2CN(CC3CC3)C(=O)[C@H]2C1 | -17.38% |
| NC(=O)C1CCCN1Cc1nccn1CC(F)(F)F (stereo not given) | -38.81% |
| COc1ccc(NC(=O)Cn2nc(C)c(C(C)=O)c2C)cc1 | 89.56% |
| Cc1ccc(S(=O)(=O)N2CCC(O)(CN(C)C)C2)cc1 (stereo not given) | 49.75% |
| CCN(C)S(=O)(=O)NCC1(c2cccc(Br)c2)CC1 | -108.3% |
| CC(O)c1cccc(-n2c(CCC(=O)O)nc3ccccc32)c1 (stereo not given) | -169.3% |
| NS(=O)(=O)NCc1cc(-c2ccc(C(F)(F)F)cc2)n[nH]1 | -60.23% |
| OC(CN1CCOCC1)c1cc(Cl)ccc1Cl (stereo not given) | -41.91% |
| O=C(O)C(F)(F)F.O=C(O)C(F)(F)F.O=C(c1ccco1)N1C[C@H]2CCCN(Cc3ccncc3)[C@H]2C1 | -22.95% |
| CCN1CCC2(CC1)CC(NC(=O)N(C)C)c1cc(C)ccc12.O=C(O)C(F)(F)F (stereo not given) | -8.453% |
| CNC(=O)C(C)S(=O)(=O)Cc1csc(-c2cccs2)n1 (stereo not given) | -44.96% |
| CC[C@H]1CN2CC[C@H]1C[C@@H]2CNCc1ccc(N(C)C)cc1 | 62.75% |
| O=S(=O)(C1CC1)N1CCC2(CCCN(Cc3ccccn3)C2)CC1 | -27.08% |
| NC(=O)NC(=O)CCN1CCN(c2nccs2)CC1 | -12.95% |
| O=C1[C@H]2CC[C@H](CN(c3ncnc4ccsc34)C2)N1CC1CC1 | -91.86% |
| CC(C)CN1C(=O)CC[C@]12CC[C@@H](NC(=O)NCc1cccnc1)CC2.O=C(O)C(F)(F)F | -179.5% |
| c1ccc(OCCNC2CCN(c3ncccn3)CC2)cc1 | -18.18% |
| Cc1cc(C2CCCN2C(=O)NCc2c(C)cc(C)[nH]c2=O)on1 (stereo not given) | -57.59% |
| CNC(=O)COc1ccc(-c2ccccc2)nc1 | -42.95% |
| Cc1cnc(N2CCC3(CCCN(c4ncc(F)cn4)C3)C2)nc1 (stereo not given) | -149.1% |
| O=C(CCN1CCCC1c1cccc2c1OCCO2)N1CCOCC1 (stereo not given) | -28.31% |
| CCSc1cc(C(=O)NCCC(=O)N(C)C)ccn1 | -118.1% |

| Compound | Percent Effect |
| --- | --- |
| CCc1nc(CC(=O)N2CCCC2c2c(C)nn(C)c2OC)cs1 (stereo not given) | -39.25% |
| COc1cccc(OC)c1CN1CC(=O)N(c2ccc(C)cc2)CC1C (stereo not given) | 75.45% |
| CCN(C(=O)CN1CCCC1Cc1ccccc1)c1ccccc1 (stereo not given) | 59.02% |
| CCN(C(=O)Nc1nncs1)C(C)c1cccc(OC)c1 (stereo not given) | -32.07% |
| O=C(C[C@@H]1COC[C@H]2CN(Cc3cccnc3)C[C@@H]12)N1CCOCC1.O=C(O)C(F)(F)F.O=C(O)C(F)(F)F | -46.72% |
| CSCc1noc(CN2CC(Cc3ccccc3)CC2=O)n1 (stereo not given) | -65.09% |
| CC(C1CCN(Cc2ccc(N(C)C)nc2)CC1)N1CCOCC1 (stereo not given) | -9.646% |
| CCC(C)N1CCc2nc(N3CCCC3)nc(NC(C)C)c2C1 (stereo not given) | 77.92% |
| O=C(O)c1nc(SCc2ccc(F)cc2)ncc1Br | -159.2% |
| CN(C)[C@@H]1CCN(c2ncccn2)[C@H]1Cc1ccccc1 | 77.2% |
| CCOc1ccccc1CN(CC)Cc1ccc(S(C)(=O)=O)cc1 | -21.06% |
| O=C(c1ccco1)N1CC(S(=O)(=O)c2ccc(Cl)cc2)C1 | -88.3% |
| Cc1ccc(C(=O)N2CCOCC3(CCN(C4CCOCC4)C3)C2)o1.O=C(O)C(F)(F)F (stereo not given) | -106.4% |
| CNc1nc2c(s1)C(c1cccc(F)c1F)CC(=O)N2 (stereo not given) | -75.94% |
| CN1CCO[C@@H]2CN(S(=O)(=O)c3ccccc3)CC[C@@H]2C1.O=C(O)C(F)(F)F | 31.75% |
| O=C(CC1CCCC1)N1C[C@@H]2CCN(c3cccnc3)C[C@@H]2C1.O=C(O)C(F)(F)F | -61.89% |
| COc1ccc(-c2ccc(C(=O)N3CCC[C@@H]3CO)o2)cc1 | -98.07% |
| Cc1ccc(Sc2ccc(CN3CCC4(CCCNC4=O)C3)o2)cc1 (stereo not given) | 71.68% |
| O=c1cc2c(nn1CN1CCSCC1)CCC2 | -0.0745% |
| COCCn1cnc2ccc(NC(=O)CCCn3cccn3)cc2c1=O | -21.82% |
| CCC(NC1CCN(S(C)(=O)=O)CC1)c1cccs1 (stereo not given) | -138.1% |
| Fc1cnc(N2CCCC3(CCN(Cc4cccs4)C3)C2)nc1.O=C(O)C(F)(F)F.O=C(O)C(F)(F)F (stereo not given) | 67.75% |
| Cc1nc(NC(=O)c2nn(-c3ccc(F)cc3C)cc2O)n[nH]1 | -112% |
| Cn1ccnc1CN1CCC(F)(F)C2(CCN(c3cccnc3)C2)C1.O=C(O)C(F)(F)F.O=C(O)C(F)(F)F (stereo not given) | 58.45% |
